From PubChem BioAssay (Tox21) come the findings set out here.

Several values for one entry are separate records, joined by “and”; a condition that tells them apart may be missing. Equal entries are not always repeated. Results filed as inconclusive are left out. Entries that show only a call come without a potency. Unmarked numbers belong to inactive results. Activity calls are given as the source filed them. Unless noted, the call rests on the fitted dose curve.

Test system in the first assay: not listed separately
The assay can be described thus: qHTS assay to identify small molecule agonists or antagonists of the thyroid stimulating hormone receptor (TSHR) signaling pathway - wild type cell line counter screen (AID 1259384). The note with it: HEK293 wild type, cAMP HTRF counter-screen, stronger effect = higher value; series mostly up to 92.4 µM. The gist of the method: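 Wild-type Hek293 cells, 800/well, 18 h at 37C, then compound with Ro20-1724 for 30 min RT. cAMP by HTRF (cAMP-d2/anti-cAMP cryptate), 1 h RT, fluorescence read. 15 concentrations, triplicates.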
On to `c1ccc2c(c1)Oc1ccccc1S2`, for which the molecule was classed as inactive.
The same measure, in the same setting: for `C#C[C@]1(O)CC[C@H]2[C@@H]3CCc4cc(OC)ccc4[C@H]3CC[C@@]21C` the value was “inactive”.
As for `Cc1cc2nc3c(=O)[nH]c(=O)nc-3n(C[C@H](O)[C@H](O)[C@H](O)CO)c2cc1C`, the cAMP activity change is -5.16% [at 18.9 µM].
As for `COC(=O)c1ccccc1`, the outcome was inactive.
The same measure, in the same setting: next, `CC(C)OC=O`: “inactive”.
The same measure, in the same setting: next, `Cc1ccc(C(=O)c2cc(O)c(O)c([N+](=O)[O-])c2)cc1`: “inactive”; `O=C1c2cccc(O)c2C(=O)c2c(O)cccc21`: “inactive”.
Same read-out and setting: next, `C[Si](C)(C)O[Si](C)(C)C`: “inactive”.
As for `O=C=Nc1ccc(Cc2ccc(N=C=O)cc2)cc1`, the result was inactive.
On the same count and under the same terms, for `CN(C)C(=N)N=C(N)N` the value was “inactive”.
The same measure, in the same setting: for `NNc1ccc(C(=O)O)cc1` the value was “inactive”; for `CCCCCCCCCC(=O)OC`, “inactive”.
As to `c1ccncc1`, the call was inactive.
The same measure, in the same setting: for `Cc1c(OCC(F)(F)F)ccnc1CS(=O)c1nc2ccccc2[nH]1` (stereo not given) the value was “inactive”; for `O=C(/C=C/C=C/c1ccc2c(c1)OCO2)N1CCCCC1`, “inactive”.
For the molecule `S=C(NC1CCCCC1)NC1CCCCC1`, the molecule was called inactive.
Consider `O=C(COc1ccc(Cl)cc1)N1CCN(Cc2ccc3c(c2)OCO3)CC1`, for which the molecule was classed as inactive.
With `c1ccc(Nc2ccccc2)cc1`, the outcome was inactive.
Still for that read-out and setting: next, `CCC(C)(O)CCCC(C)C` (stereo not given): “inactive”.
On the same count and under the same terms, for `Cn1cnc([N+](=O)[O-])c1Sc1ncnc2nc[nH]c12` the value was “inactive”; for `CCOC(=O)C(C#N)=C(c1ccccc1)c1ccccc1`, “inactive”; for `O=C(c1ccccc1)c1ccc(O)cc1O`, “inactive”.
Take `CN(C)c1nc(N(C)C)nc(N(C)C)n1`: the molecule was called inactive.
Consider `CC(C)=CCC/C(C)=C\CO`, for which the molecule was called inactive.
Same read-out and setting: next, `C/C=C/C(=O)O`: “inactive”.
Still for that read-out and setting: next, `CC(=O)CC/C=C(\C)CCC=C(C)C`: “inactive”; `Nc1ccc(Cl)cc1Cl`: “inactive”.
For the molecule `Brc1cc(Oc2cc(Br)c(Br)c(Br)c2Br)c(Br)c(Br)c1Br`, the call was inactive.
Still for that read-out and setting: for `OC1CCCCCCCCCCC1` the value was “inactive”.
Consider `CCCCOCCOCCO`, for which the outcome was inactive.
On the same count and under the same terms, for `COc1ccccc1/C=C/C=O` the value was “inactive”; for `CC(=O)O[C@]1(C(C)=O)CC[C@H]2[C@@H]3C=C(Cl)C4=CC(=O)[C@@H]5C[C@@H]5[C@]4(C)[C@H]3CC[C@@]21C`, “inactive”; for `CCCCOCCOCCOCCO`, “inactive”.
As to `CC1=CC2C3CC(C=C3C)C2C1` (stereo not given), the call was inactive.
In the case of `CC(C)Oc1ccc2c(=O)c(-c3ccccc3)coc2c1`, the result was inactive.
Same read-out and setting: for `O=C1OC2(c3cc(Br)c(O)c(Br)c3Oc3c2cc(Br)c(O)c3Br)c2c(Cl)c(Cl)c(Cl)c(Cl)c21` the value was “inactive”.

The target of the next assay is Thyrotropin receptor (Homo sapiens) (UniProt P16473). The assay can be described thus: qHTS assay to identify small molecule antagonists of the thyroid stimulating hormone receptor (TSHR) signaling pathway (AID 1259385). Further: nearly all actives have a fitted effect of over 20% in size. The note with it: TSHR-HEK293 cAMP HTRF, TSH-stimulated antagonist mode; series mostly up to 92.4 µM. The gist of the method: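 TSHR-HEK293 cells (800/well) plated 18 h, then compounds with Ro20-1724 and TSH at 1.5 ng/mL final, 30 min at room temperature. cAMP quantified by HTRF (cAMP-d2/anti-cAMP-cryptate, 1 h); 15 concentrations in triplicate.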
Sequence of Thyrotropin receptor (Homo sapiens) (P16473 whole entry, looked up): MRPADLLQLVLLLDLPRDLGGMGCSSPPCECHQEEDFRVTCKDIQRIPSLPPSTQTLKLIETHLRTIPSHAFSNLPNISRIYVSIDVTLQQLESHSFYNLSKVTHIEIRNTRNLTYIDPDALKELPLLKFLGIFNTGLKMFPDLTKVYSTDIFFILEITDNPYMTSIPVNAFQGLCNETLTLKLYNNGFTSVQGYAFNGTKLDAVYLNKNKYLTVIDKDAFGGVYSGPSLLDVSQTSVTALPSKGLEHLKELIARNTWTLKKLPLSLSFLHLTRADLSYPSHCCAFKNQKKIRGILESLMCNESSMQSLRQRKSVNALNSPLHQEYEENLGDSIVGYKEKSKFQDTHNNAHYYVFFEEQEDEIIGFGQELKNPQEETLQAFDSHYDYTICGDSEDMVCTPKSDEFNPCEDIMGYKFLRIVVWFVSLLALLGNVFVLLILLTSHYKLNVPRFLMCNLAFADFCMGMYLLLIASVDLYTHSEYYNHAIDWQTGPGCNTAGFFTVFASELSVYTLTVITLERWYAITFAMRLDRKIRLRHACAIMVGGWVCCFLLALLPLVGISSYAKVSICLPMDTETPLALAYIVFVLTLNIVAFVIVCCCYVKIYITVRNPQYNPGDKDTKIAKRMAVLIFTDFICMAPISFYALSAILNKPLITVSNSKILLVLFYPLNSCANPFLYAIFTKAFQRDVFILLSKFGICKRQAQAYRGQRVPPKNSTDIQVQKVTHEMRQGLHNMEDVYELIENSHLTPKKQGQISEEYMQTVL
In the case of `c1ccc2c(c1)Oc1ccccc1S2`, the Potency entry was “inactive”.
On the same count and under the same terms, next, `C#C[C@]1(O)CC[C@H]2[C@@H]3CCc4cc(OC)ccc4[C@H]3CC[C@@]21C`: “inactive”.
On the same count and under the same terms, next, `COC(=O)c1ccccc1`: “inactive”; `CC(C)OC=O`: “inactive”; `Cc1ccc(C(=O)c2cc(O)c(O)c([N+](=O)[O-])c2)cc1`: “inactive”.
On to `O=C1c2cccc(O)c2C(=O)c2c(O)cccc21`, for which the Potency entry was “inactive”.
Same read-out and setting: next, `C[Si](C)(C)O[Si](C)(C)C`: “inactive”.
On the same count and under the same terms, next, `O=C=Nc1ccc(Cc2ccc(N=C=O)cc2)cc1`: “inactive”; `CN(C)C(=N)N=C(N)N`: “inactive”; `NNc1ccc(C(=O)O)cc1`: “inactive”.
With `CCCCCCCCCC(=O)OC`, the Potency result was “inactive”.
Turning to `c1ccncc1`, the Potency entry is “inactive”.
Same read-out and setting: next, `Cc1c(OCC(F)(F)F)ccnc1CS(=O)c1nc2ccccc2[nH]1` (stereo not given): “inactive”; `O=C(/C=C/C=C/c1ccc2c(c1)OCO2)N1CCCCC1`: “inactive”; `S=C(NC1CCCCC1)NC1CCCCC1`: “inactive”.
Same read-out and setting: for `O=C(COc1ccc(Cl)cc1)N1CCN(Cc2ccc3c(c2)OCO3)CC1` the value was “inactive”; for `c1ccc(Nc2ccccc2)cc1`, “inactive”.
Turning to `Cn1cnc([N+](=O)[O-])c1Sc1ncnc2nc[nH]c12`, the Potency result is “inactive”.
Regarding `CCOC(=O)C(C#N)=C(c1ccccc1)c1ccccc1`, the Potency result is “inactive”.
The same measure, in the same setting: for `O=C(c1ccccc1)c1ccc(O)cc1O` the value was “inactive”.
Same read-out and setting: next, `CN(C)c1nc(N(C)C)nc(N(C)C)n1`: “inactive”; `CC(C)=CCC/C(C)=C\CO`: “inactive”; `C/C=C/C(=O)O`: “inactive”.
The same measure, in the same setting: for `CC(=O)CC/C=C(\C)CCC=C(C)C` the value was “inactive”; for `Nc1ccc(Cl)cc1Cl`, “inactive”.
Turning to `Brc1cc(Oc2cc(Br)c(Br)c(Br)c2Br)c(Br)c(Br)c1Br`, the Potency entry is “inactive”.
Still for that read-out and setting: next, `OC1CCCCCCCCCCC1`: “inactive”.
The same measure, in the same setting: for `CCCCOCCOCCO` the value was “inactive”.
Still for that read-out and setting: for `COc1ccccc1/C=C/C=O` the value was “inactive”; for `CC(=O)O[C@]1(C(C)=O)CC[C@H]2[C@@H]3C=C(Cl)C4=CC(=O)[C@@H]5C[C@@H]5[C@]4(C)[C@H]3CC[C@@]21C`, “inactive”; for `CCCCOCCOCCOCCO`, “inactive”.
Take `CC1=CC2C3CC(C=C3C)C2C1` (stereo not given): the Potency result was “inactive”.
Consider `CC(C)Oc1ccc2c(=O)c(-c3ccccc3)coc2c1`, for which the Potency result is “inactive”.
For the molecule `O=C1OC2(c3cc(Br)c(O)c(Br)c3Oc3c2cc(Br)c(O)c3Br)c2c(Cl)c(Cl)c(Cl)c(Cl)c21`, the Potency result is “inactive”.

Test system in the next assay: not listed separately
The assay can be described thus: qHTS assay to identify small molecule agonists of the estrogen receptor alpha (ER-alpha) signaling pathway in the presence of an antagonist - cell viability counter screen (AID 1259386; active means well fitted cell-killing curve with a large enough effect in the repeat runs;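 further: cells exposed to compounds for 22 h at 37 °C before the viability read; nearly all actives have a fitted effect of over 30% in size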; further: potency means the concentration at half of the fitted maximal effect). The note with it: VM7Luc4E2 viability, CellTiter-Fluor fluorescence, 22 h; series mostly up to 92.4 µM. The gist of the method:
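Cell viability in VM7Luc4E2 cells (endogenous full-length ER-alpha) measured by CellTiter-Fluor fluorescence in the same wells as the luciferase screen. Cells pre-cultured 5 days in charcoal-stripped serum, then treated 22 h with compounds at 15 concentrations plus 10.0nM ICI-182,780.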
(In general: qHTS replaces the single test concentration by a dilution series.)
With `c1ccc2c(c1)Oc1ccccc1S2`, the Potency entry was “inactive”.
Still for that read-out and setting: next, `C#C[C@]1(O)CC[C@H]2[C@@H]3CCc4cc(OC)ccc4[C@H]3CC[C@@]21C`: “inactive”; `COC(=O)c1ccccc1`: “inactive”; `CC(C)OC=O`: “inactive”.
As for `Cc1ccc(C(=O)c2cc(O)c(O)c([N+](=O)[O-])c2)cc1`, the Potency was 27.3 µM (active) and 29.8 µM (active).
Still for that read-out and setting: for `C[Si](C)(C)O[Si](C)(C)C` the value was “inactive”; for `O=C=Nc1ccc(Cc2ccc(N=C=O)cc2)cc1`, “inactive”; for `CN(C)C(=N)N=C(N)N`, “inactive”.
The same measure, in the same setting: next, `NNc1ccc(C(=O)O)cc1`: “inactive”; `CCCCCCCCCC(=O)OC`: “inactive”.
For `c1ccncc1`, the Potency result is “inactive”.
Consider `COC(=O)Nc1nc2ccc(S(=O)c3ccccc3)cc2[nH]1` (stereo not given), for which the Potency result is “inactive”.
`S=C(NC1CCCCC1)NC1CCCCC1`: the Potency entry is “inactive”.
As to `O=C(COc1ccc(Cl)cc1)N1CCN(Cc2ccc3c(c2)OCO3)CC1`, the Potency result is “inactive”.
On the same count and under the same terms, next, `c1ccc(Nc2ccccc2)cc1`: “inactive”.
On the same count and under the same terms, for `CCC(C)(O)CCCC(C)C` (stereo not given) the value was “inactive”; for `Cn1cnc([N+](=O)[O-])c1Sc1ncnc2nc[nH]c12`, “inactive”.
Take `CCOC(=O)C(C#N)=C(c1ccccc1)c1ccccc1`: the Potency entry is “inactive”.
With `O=C(c1ccccc1)c1ccc(O)cc1O`, the Potency entry was “inactive”.
Still for that read-out and setting: for `CN(C)c1nc(N(C)C)nc(N(C)C)n1` the value was “inactive”.
On the same count and under the same terms, for `CC(C)=CCC/C(C)=C\CO` the value was “inactive”.
Same read-out and setting: for `C/C=C/C(=O)O` the value was “inactive”; for `CC(=O)CC/C=C(\C)CCC=C(C)C`, “inactive”; for `Nc1ccc(Cl)cc1Cl`, “inactive”.
Consider `Brc1cc(Oc2cc(Br)c(Br)c(Br)c2Br)c(Br)c(Br)c1Br`, for which the Potency result was “inactive”.
`OC1CCCCCCCCCCC1`: the Potency entry is “inactive”.
Still for that read-out and setting: for `CCCCOCCOCCO` the value was “inactive”; for `COc1ccccc1/C=C/C=O`, “inactive”.
For the molecule `C[C@]12CC[C@H]3[C@@H](CCC4=CC(=O)CC[C@@]43C)[C@@H]1CC[C@@H]2C(=O)CO`, the Potency entry was “inactive”.
For the molecule `CC(=O)O[C@]1(C(C)=O)CC[C@H]2[C@@H]3C=C(Cl)C4=CC(=O)[C@@H]5C[C@@H]5[C@]4(C)[C@H]3CC[C@@]21C`, the Potency entry was “inactive”.
As to `CCCCOCCOCCOCCO`, the Potency result was “inactive”.
For `CC1=CC2C3CC(C=C3C)C2C1` (stereo not given), the Potency entry was “inactive”.
Same read-out and setting: for `CC(C)(C)NC(=O)[C@H]1CC[C@H]2[C@@H]3CC[C@H]4NC(=O)C=C[C@]4(C)[C@H]3CC[C@]12C` the value was “inactive”; for `CC(C)Oc1ccc2c(=O)c(-c3ccccc3)coc2c1`, “inactive”; for `O=C1OC2(c3cc(Br)c(O)c(Br)c3Oc3c2cc(Br)c(O)c3Br)c2c(Cl)c(Cl)c(Cl)c(Cl)c21`, 24.4 µM (active) and 13.2 µM (active).
